PubChem BioAssay (NCATS)
Unmarked numbers belong to inactive results. Results filed as inconclusive are left out. Where a call stands in place of a potency, no number is given. Activity calls are given as the source filed them. Unless noted, calls follow the shape of the dose curve; as a rule, active = well fitted curve in the direction sought with a large enough effect; inconclusive = small, poorly fitted or top-dose-only effect, or another doubt; inactive = no such curve, though single readings can be large; an effect the other way counts as inactive or inconclusive.

Experiments:
[1] = NS1 protein of Zika virus - qHTS assay to identify small molecule inhibitors in human HEK 293 cells (AID 1347053); also: nearly all actives have a fitted effect of over 55% in size
Summary of the method: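 Compound-treated (1 h pre-infection) HEK 293 cells infected with ZIKV MR766, MOI = 0.5; after 24 h at 37 C, NS1 read by TR-FRET; data normalized to uninfected and infected controls.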

[2] = target: T1, Tyrosine-protein phosphatase non-receptor type substrate 1 (Homo sapiens) + Leukocyte surface antigen CD47 (Homo sapiens) (UniProt P78324+Q08722); assay: CD47-SIRPalpha protein protein interaction - LANCE assay qHTS validation (AID 1347057; active = well fitted curve in the direction sought with a large enough effect in the signal ratio, with a control signal flat, not every such curve was filed as active; the % refers to the signal ratio)
Summary of the method: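 Inhibition of soluble CD47/SIRPalpha ectodomain association by titrated compounds, measured as 665/615 nm time-resolved FRET ratio after sequential 30 min room-temperature incubations.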

[3] = target: T1, Tyrosine-protein phosphatase non-receptor type substrate 1 (Homo sapiens) + Leukocyte surface antigen CD47 (Homo sapiens); assay: CD47-SIRPalpha protein protein interaction - HTRF assay qHTS validation (AID 1347058; active = well fitted curve in the direction sought with a large enough effect in the signal ratio, not every such curve was filed as active; the % refers to the signal ratio)
Summary of the method: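 Soluble extracellular domains (6His-CD47, Avi-tag-biotinylated SIRPalpha) in PBS pH 7.4 with 0.05% IGEPAL CA-630. Compounds were preincubated 30 min at RT with CD47 and anti-His-Eu, then SIRPalpha and SAV-XL665 were added. TR-FRET 665/615 ratio.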

[4] = target: Parathyroid hormone/parathyroid hormone-related peptide receptor (Homo sapiens) (UniProt Q03431); assay: qHTS for PTHR1 Agonists: Optimization Screen against the NCGC LOPAC library (AID 1347079);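 also: GloSensor cAMP luminescence in HEK-293 GP2 cells expressing human PTHR1 with IBMX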
Summary of the method: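 HEK-293 GP2 cells, PTHR1 + GloSensor cAMP; 3000 cells/well, o/n. Luciferin + IBMX 0.5mM each (stock), 1 hr 37C. Cpd titration, 1 hr 37C. Lum after 15 min RT. Ctrl M-PTH(1-15) top 10uM.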

[5] = target: N-terminal Xaa-Pro-Lys N-methyltransferase 1 (Homo sapiens) (UniProt Q9BV86); assay: qHTS Assay for Inhibitors of N-terminal methyltransferase 1 (NTMT1): LOPAC validation of the NTMT1 SAHH-coupled ThioGlo3 Assay (AID 1347143);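 also: SAH from peptide methylation measured as thiol fluorescence via SAHH coupling and ThioGlo3; nearly all actives have a fitted effect of over 70% in size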; also: potency is read from the fitted curve at half-maximal effect
Summary of the method: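 Steps: dispense 125nM NTMT1; pin-transfer test compounds at several concentrations, with 1uM RCC1-6 peptide as control; incubate 1 min; start with reagent holding 100uM SAM, 10uM SAHH, 15uM ThioGlo3; read at 0 and 30 min.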

Furin (Homo sapiens) = Furin (Homo sapiens) (UniProt P09958); assay: Furin counterscreen qHTS for Zika virus inhibitors (AID 1347149);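 also: purified recombinant full-length human furin enzyme at 5 nM; fluorescence gain from furin cutting a BOC-RVRR-AMC peptide substrate over 15 min; top concentration of the series differs between compounds; nearly all actives have a fitted effect of over 70% in size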
Summary of the method: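 Counterscreen measures cleavage of 2 microM BOC-RVRR-AMC, below its ~15 microM Km, by 5 nM full-length human furin at pH 7.0 after a 15-min compound preincubation. Inhibition derives from the 15-min fluorescence increase at 37C.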

[6] = Confirmatory screen NINDS Rhodamine qHTS for Zika virus inhibitors (AID 1347161); also: nearly all actives have a fitted effect of over 60% in size; also: potency is read from the fitted curve at half-maximal effect
Summary of the method: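 In 10 mM Tris-HCl pH 8.0 containing 0.01% Tween 20, linked NS2B-NS3 protease (25 nM final) is exposed to test compounds for 15 min. Cleavage of 1.5 microM Rhodamine110 substrate is tracked by fluorescence over 15 min.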

[7] = target: Lysine-specific demethylase 5B (Homo sapiens) (UniProt Q9UGL1); assay: Optimization screen for KDM5B Histone Demethylases FDH coupled qHTS against the LOPAC library (AID 1347166); settings: KDM5B demethylation, FDH-coupled NADH fluorescence (FDH is formaldehyde dehydrogenase); at 57.5 µM (top of the series)
Summary of the method: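 KDM5BDeltaAP (200nM final) in 50mM HEPES pH 7.5, 0.01% Tween-20 was preincubated with compound for 10 min at room temperature. A substrate mix of 12.5uM H3K4Me3, 25uM a-ketoglutarate, ascorbate, Fe2+, NAD+ and formaldehyde dehydrogenase was then added. NADH fluorescence (340/450 nm) was read initially and after 30 min.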

[8] = Vero cells viability qHTS for Zika virus inhibitors (AID 1347167)
Summary of the method: (§1)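 qHTS titration; 24-48 h compound exposure, 37 degrees C/5% CO2; DMEM, 4% FBS; CellTiter Glo ATP luminescence.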

[9] = HepG2 cells viability qHTS for Zika virus inhibitors (AID 1347168)
Summary of the method: as §1

[10] = target: T1, Tyrosine-protein phosphatase non-receptor type substrate 1 (Homo sapiens) + Leukocyte surface antigen CD47 (Homo sapiens); assay: CD47-SIRPalpha protein protein interaction - Alpha assay qHTS validation (AID 1347059);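 also: bead proximity luminescence from CD47 binding SIRPalpha after compound preincubation with SIRPalpha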
Summary of the method: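 SIRPalpha-biotin 25 nM + cpd, 30 min RT, dark; add CD47-His 12.5 nM, 30 min; add Ni-NTA/SAV beads 10 ug/mL, 30 min; AlphaScreen. Buffer PBS pH 7.4 + 0.05% IGEPAL CA-630. Non-biotinylated SIRPalpha as control inhibitor.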

[11] = system: Zika virus NS2B-NS3 protease (unlinked); assay: Optimization of GU AMC qHTS for Zika virus inhibitors: Unlinked NS2B-NS3 protease assay (AID 1347151); also: nearly all actives have a fitted effect of over 80% in size; also: potency is read from the fitted curve at half-maximal effect
Summary of the method: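 In this qHTS, compounds acted on 25 nM unlinked Zika NS2B–NS3 in pH 8.0 Tris/Tween buffer. Cleavage of an AMC peptide ran 15 min at room temperature, to about 20% conversion.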

[12] = system: Zika virus NS2B-NS3 protease (linked construct); assay: Confirmatory screen NINDS AMC qHTS for Zika virus inhibitors (AID 1347152);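 also: AMC fluorescence gain from cleaved Bz-Nle-KRR-AMC substrate over 15 min; top concentration of the series differs between compounds; nearly all actives have a fitted effect of over 70% in size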
Summary of the method: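 Concentration-response confirmation used the NINDS linked protease (NS2B hydrophilic domain joined to NS3 protease domain), 1 nM, with a 15-min compound preincubation. Substrate, Nle-KRR-AMC at 10 microM, was read by UV fluorescence before and after 15 min.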

[13] = system: Zika virus NS2B-NS3 protease (unlinked complex); assay: Confirmatory screen GU AMC qHTS for Zika virus inhibitors (AID 1347153); also: nearly all actives have a fitted effect of over 70% in size
Summary of the method: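 Unlinked enzyme 25 nM, Tris pH 8.0/0.01% Tween 20; cpd 15 min RT, dark; + AMC substrate 10 µM (Km 18.3 µM); 340/450 nm read at t0 and 15 min; % inhibition → 4-param fit.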

[14] = system: Zika virus NS2B-NS3 protease; assay: Primary screen GU AMC qHTS for Zika virus inhibitors (AID 1347154); also: nearly all actives have a fitted effect of over 70% in size
Summary of the method: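 Unlinked Zika NS2B hydrophilic domain–NS3 protease complex at 25 nM in 10 mM Tris-HCl pH 8.0, 0.01% Tween 20, with an AMC peptide substrate. Fluorescence change (340/450 nm) over 15 min at room temperature, normalized to controls, fitted to 4-parameter Hill.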

[15] = system: Zika virus NS2B-NS3 protease (linked construct); assay: Primary screen NINDS Rhodamine qHTS for Zika virus inhibitors (AID 1347160); also: nearly all actives have a fitted effect of over 55% in size
Summary of the method: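 Single-chain NS2B-NS3 protease, 25 nM, pH 8.0; compounds preincubated 15 min. Activity: Rhodamine110 release from 1.5 microM substrate over 15 min, room temperature, data fitted to 4-parameter Hill.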

T1 sequence (P78324 whole entry, looked up, the tested form may be a part): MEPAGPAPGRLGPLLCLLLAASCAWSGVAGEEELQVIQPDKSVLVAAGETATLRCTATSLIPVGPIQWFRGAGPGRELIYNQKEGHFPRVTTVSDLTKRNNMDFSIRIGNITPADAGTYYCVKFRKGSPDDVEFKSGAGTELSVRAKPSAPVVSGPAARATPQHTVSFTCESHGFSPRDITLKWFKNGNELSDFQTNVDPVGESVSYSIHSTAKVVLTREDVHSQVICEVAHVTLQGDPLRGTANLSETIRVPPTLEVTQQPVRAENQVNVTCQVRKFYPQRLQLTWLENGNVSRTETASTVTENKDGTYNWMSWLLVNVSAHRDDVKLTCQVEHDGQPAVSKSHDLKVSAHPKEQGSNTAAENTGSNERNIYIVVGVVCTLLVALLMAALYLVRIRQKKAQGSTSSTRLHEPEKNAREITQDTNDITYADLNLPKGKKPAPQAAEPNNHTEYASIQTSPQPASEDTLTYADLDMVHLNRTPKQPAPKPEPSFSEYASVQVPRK
T1 sequence (Q08722 whole entry, looked up, the tested form may be a part): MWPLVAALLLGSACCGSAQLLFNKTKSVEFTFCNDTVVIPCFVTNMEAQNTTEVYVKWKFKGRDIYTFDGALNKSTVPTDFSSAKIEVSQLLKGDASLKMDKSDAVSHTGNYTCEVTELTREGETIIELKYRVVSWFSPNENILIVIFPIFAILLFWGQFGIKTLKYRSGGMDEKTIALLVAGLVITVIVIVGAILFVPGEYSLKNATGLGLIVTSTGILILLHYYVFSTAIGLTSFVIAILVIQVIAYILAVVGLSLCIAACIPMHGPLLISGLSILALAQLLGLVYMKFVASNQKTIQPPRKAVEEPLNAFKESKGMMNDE
Parathyroid hormone/parathyroid hormone-related peptide receptor (Homo sapiens), sequence (Q03431 whole entry, looked up): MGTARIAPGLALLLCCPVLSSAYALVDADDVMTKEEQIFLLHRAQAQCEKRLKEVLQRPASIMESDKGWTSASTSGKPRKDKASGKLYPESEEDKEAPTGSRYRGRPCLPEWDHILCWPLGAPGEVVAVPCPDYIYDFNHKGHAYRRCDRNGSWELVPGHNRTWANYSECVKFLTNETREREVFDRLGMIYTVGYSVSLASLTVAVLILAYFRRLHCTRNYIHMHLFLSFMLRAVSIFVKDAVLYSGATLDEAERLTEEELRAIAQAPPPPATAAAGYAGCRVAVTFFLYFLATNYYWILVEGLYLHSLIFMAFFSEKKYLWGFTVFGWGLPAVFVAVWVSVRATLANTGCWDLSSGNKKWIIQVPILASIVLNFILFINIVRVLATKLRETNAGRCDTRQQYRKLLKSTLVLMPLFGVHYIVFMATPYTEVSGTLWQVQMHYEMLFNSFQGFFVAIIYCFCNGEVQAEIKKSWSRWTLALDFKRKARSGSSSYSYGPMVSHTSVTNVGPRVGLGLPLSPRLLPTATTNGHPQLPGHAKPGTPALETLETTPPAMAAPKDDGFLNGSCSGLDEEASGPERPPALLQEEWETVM
N-terminal Xaa-Pro-Lys N-methyltransferase 1 (Homo sapiens), sequence (Q9BV86 whole entry, looked up): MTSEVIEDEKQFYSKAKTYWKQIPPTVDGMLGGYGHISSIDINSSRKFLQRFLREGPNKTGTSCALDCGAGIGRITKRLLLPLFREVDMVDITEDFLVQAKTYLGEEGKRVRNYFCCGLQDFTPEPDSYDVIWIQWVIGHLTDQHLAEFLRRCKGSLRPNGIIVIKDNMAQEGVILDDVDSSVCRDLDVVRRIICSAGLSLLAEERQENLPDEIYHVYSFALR
Lysine-specific demethylase 5B (Homo sapiens), sequence (Q9UGL1 whole entry, looked up): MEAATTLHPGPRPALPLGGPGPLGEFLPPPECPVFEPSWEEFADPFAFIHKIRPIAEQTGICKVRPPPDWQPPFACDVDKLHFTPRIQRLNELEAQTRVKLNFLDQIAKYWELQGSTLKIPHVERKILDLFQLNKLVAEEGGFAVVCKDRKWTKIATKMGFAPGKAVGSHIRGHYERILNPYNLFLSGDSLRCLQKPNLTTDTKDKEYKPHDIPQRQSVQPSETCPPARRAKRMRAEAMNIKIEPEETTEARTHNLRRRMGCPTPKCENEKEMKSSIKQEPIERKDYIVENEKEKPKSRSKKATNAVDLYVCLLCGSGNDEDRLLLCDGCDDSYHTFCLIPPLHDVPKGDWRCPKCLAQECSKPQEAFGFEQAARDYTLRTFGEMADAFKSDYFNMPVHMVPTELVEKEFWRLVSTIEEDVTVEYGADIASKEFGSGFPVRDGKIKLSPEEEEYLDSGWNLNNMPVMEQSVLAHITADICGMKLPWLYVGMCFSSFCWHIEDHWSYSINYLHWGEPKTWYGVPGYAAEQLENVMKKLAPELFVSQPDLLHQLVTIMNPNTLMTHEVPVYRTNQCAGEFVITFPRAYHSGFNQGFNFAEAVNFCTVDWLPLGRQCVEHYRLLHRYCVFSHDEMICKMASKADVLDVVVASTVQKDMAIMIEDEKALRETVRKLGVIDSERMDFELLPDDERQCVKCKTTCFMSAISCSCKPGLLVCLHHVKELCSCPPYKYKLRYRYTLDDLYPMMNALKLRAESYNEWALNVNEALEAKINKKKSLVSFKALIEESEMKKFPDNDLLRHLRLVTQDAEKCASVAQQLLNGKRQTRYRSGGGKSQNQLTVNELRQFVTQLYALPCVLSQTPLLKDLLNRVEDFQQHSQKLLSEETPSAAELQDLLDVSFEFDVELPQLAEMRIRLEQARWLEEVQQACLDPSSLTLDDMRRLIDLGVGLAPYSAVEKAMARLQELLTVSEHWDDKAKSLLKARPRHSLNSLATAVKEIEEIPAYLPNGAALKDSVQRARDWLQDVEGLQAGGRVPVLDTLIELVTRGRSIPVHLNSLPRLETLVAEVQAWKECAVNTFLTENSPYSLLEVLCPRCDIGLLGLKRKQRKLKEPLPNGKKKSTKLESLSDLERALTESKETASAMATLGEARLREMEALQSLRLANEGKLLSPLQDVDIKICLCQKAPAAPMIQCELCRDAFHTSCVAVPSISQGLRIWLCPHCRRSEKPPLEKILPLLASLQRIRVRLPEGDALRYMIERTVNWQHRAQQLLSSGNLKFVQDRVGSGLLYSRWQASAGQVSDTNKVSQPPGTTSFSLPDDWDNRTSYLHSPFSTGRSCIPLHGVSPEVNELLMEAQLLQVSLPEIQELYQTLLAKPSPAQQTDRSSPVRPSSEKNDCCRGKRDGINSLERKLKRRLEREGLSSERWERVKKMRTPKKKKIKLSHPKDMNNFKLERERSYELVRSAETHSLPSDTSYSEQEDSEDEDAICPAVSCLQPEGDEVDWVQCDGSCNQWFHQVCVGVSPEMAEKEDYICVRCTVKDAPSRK
Furin (Homo sapiens), sequence (P09958 whole entry, looked up): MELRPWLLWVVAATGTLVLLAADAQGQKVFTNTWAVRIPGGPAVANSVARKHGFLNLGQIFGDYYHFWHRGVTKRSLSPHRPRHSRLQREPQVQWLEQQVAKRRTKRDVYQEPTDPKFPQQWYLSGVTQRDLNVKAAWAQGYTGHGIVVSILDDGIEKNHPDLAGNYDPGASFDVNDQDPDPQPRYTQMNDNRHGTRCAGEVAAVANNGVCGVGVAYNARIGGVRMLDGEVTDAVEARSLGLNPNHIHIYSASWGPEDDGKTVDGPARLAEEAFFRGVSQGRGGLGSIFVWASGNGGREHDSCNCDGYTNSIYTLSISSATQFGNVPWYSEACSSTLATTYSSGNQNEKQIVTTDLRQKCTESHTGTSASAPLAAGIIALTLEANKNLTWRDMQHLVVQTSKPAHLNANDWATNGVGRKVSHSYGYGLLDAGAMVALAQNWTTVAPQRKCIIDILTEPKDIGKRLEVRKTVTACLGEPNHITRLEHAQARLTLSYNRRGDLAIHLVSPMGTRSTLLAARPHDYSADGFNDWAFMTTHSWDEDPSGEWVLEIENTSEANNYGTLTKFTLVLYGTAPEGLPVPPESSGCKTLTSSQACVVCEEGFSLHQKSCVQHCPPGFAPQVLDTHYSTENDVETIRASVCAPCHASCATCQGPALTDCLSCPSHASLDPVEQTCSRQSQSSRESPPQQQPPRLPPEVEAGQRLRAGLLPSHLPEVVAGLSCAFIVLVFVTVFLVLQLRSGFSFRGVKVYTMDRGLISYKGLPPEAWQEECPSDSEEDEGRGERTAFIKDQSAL

## CCCC[C@@]1(C2CCCC2)Cc2cc(OCC(=O)O)c(Cl)c(Cl)c2C1=O
[1]
  Potency: inactive
[2]
  Potency: inactive
[3]
  outcome: inactive
[4]
  Potency: inactive
[5]
  Potency: inactive
Furin (Homo sapiens)
  Potency: inactive
[6]
  Potency: 7.82 µM (active)
[7]
  activity, negative = inhibition: -4.31%
[8]
  Potency: inactive
[9]
  outcome: inactive

## CN(C)C(=O)/N=N/C(=O)N(C)C
[1]
  Potency: inactive
[2]
  Potency: inactive
[10]
  Potency: inactive
[4]
  Potency: inactive
[5]
  Potency: 7.08 µM (active)

## Nc1ccc(-c2ccc3ccccc3n2)cc1
[1]
  Potency: inactive
[2]
  Potency: inactive
[10]
  Potency: inactive
[4]
  Potency: inactive
[5]
  Potency: 39.8 µM (active)
Furin (Homo sapiens)
  Potency: inactive
[11]
  Potency: 23.8 µM (active)
[12]
  Potency: inactive
[13]
  Potency: inactive
[6]
  Potency: inactive
[8]
  Potency: inactive
[9]
  outcome: inactive

## Nc1ncnc2c1ncn2C1CCCC1
[1]
  Potency: inactive
[2]
  Potency: inactive
[3]
  outcome: inactive
[4]
  Potency: inactive
[5]
  Potency: inactive
[11]
  Potency: inactive

## CCN1C(=O)C=CC1=O
[1]
  Potency: inactive
[2]
  Potency: inactive
[3]
  outcome: inactive
[4]
  Potency: inactive
[11]
  Potency: inactive
[7]
  activity, negative = inhibition: -3.85%

## CCCCC[C@H](CC(=O)NO)C(=O)N[C@H](C(=O)N1CCC[C@H]1CO)C(C)C
[1]
  Potency: inactive
[2]
  Potency: inactive
[3]
  outcome: inactive
[4]
  Potency: inactive
[5]
  Potency: inactive
[11]
  Potency: inactive
[7]
  activity, negative = inhibition: 9.91%

## C[C@H]1CC2C3CCC4=CC(=O)C=C[C@]4(C)[C@@]3(Cl)[C@@H](O)C[C@]2(C)[C@@]1(O)C(=O)CO (stereo partly drawn)
[1]
  Potency: inactive
[2]
  Potency: inactive
[3]
  outcome: inactive
[4]
  Potency: inactive
[5]
  Potency: inactive
[11]
  Potency: inactive
[7]
  activity, negative = inhibition: -1.11%

## C=CCN1CCc2c(cc(O)c(O)c2Cl)C(c2ccccc2)C1 (stereo not drawn)
[1]
  Potency: inactive
[2]
  Potency: inactive
[3]
  outcome: inactive
[4]
  Potency: inactive
[5]
  Potency: 20 µM (active)
[11]
  Potency: 18.9 µM (active)

## CC(=O)NCCc1c[nH]c2ccc(O)cc12
[1]
  Potency: inactive
[2]
  Potency: inactive
[10]
  Potency: inactive
[4]
  Potency: inactive
[11]
  Potency: inactive
[14]
  Potency: inactive
[15]
  outcome: inactive
[7]
  activity, negative = inhibition: -23.2%

## C[C@H](NC(=O)/C(C#N)=C/c1ccc(O)c(O)c1)c1ccccc1
[1]
  Potency: inactive
[2]
  Potency: inactive
[10]
  Potency: inactive
[4]
  Potency: inactive
[5]
  Potency: 25.1 µM (active)
[11]
  Potency: 2.38 µM (active)

## CNCCc1cnc(CCC(c2ccccc2)c2ccccc2)[nH]1
[1]
  Potency: inactive
[2]
  Potency: inactive
[10]
  Potency: inactive
[4]
  Potency: inactive
[11]
  Potency: inactive

## N#CC(=C(\N)Sc1ccccc1N)/C(C#N)=C(/N)Sc1ccccc1N
[1]
  Potency: inactive
[2]
  Potency: inactive
[10]
  Potency: inactive
[5]
  Potency: 56.2 µM (active)
[7]
  activity, negative = inhibition: -5.86%

## O=C(O)/C(=C/c1c(C(=O)O)[nH]c2cc(Cl)cc(Cl)c12)c1ccccc1
[1]
  Potency: inactive
[2]
  Potency: inactive
[10]
  Potency: inactive
[4]
  Potency: inactive
[5]
  Potency: inactive
[11]
  Potency: inactive
[7]
  activity, negative = inhibition: -2.54%

## NC[C@@H]1O[C@H](c2ccccc2)Cc2c1ccc(O)c2O
[1]
  Potency: inactive
[2]
  Potency: inactive
[10]
  Potency: inactive
[4]
  Potency: inactive
[11]
  Potency: inactive
[14]
  Potency: inactive

## Nc1ccc(N2C(=O)c3ccccc3C2=O)c(Cl)c1
[1]
  Potency: inactive
[2]
  Potency: inactive
[10]
  Potency: inactive
[4]
  Potency: inactive
[5]
  Potency: inactive
[7]
  activity, negative = inhibition: -4.03%

## Oc1ccc(/C=C/c2ccc(/C=C/c3ccc(O)cc3)c(Br)c2)cc1
[1]
  Potency: inactive
[2]
  Potency: inactive
[10]
  Potency: inactive
[4]
  Potency: inactive
[5]
  Potency: inactive
[11]
  Potency: inactive
[7]
  activity, negative = inhibition: 662%

## N#Cc1cc([N+](=O)[O-])c2sc(C(N)=O)[n+]([O-])c2c1
[1]
  Potency: inactive
[2]
  Potency: inactive
[10]
  Potency: inactive
[4]
  Potency: inactive
[11]
  Potency: inactive

## N#CC(C#N)=C(N)/C(C#N)=C/c1ccc(O)cc1
[1]
  Potency: inactive
[2]
  Potency: inactive
[10]
  Potency: inactive
[4]
  Potency: inactive
[11]
  Potency: inactive
[7]
  activity, negative = inhibition: -9.24%

## CC[C@H](NC(=O)c1c(C)c(-c2ccccc2)nc2ccccc12)c1ccccc1
[1]
  Potency: inactive
[2]
  Potency: inactive
[10]
  Potency: inactive
[4]
  Potency: inactive
[5]
  Potency: inactive
[11]
  Potency: inactive
[14]
  Potency: inactive
[7]
  activity, negative = inhibition: -4.22%

## O=c1cc(O)cc(/C=C/c2ccc(O)c(O)c2)o1
[1]
  Potency: inactive
[2]
  Potency: inactive
[10]
  Potency: inactive
[5]
  Potency: 44.7 µM (active)
[11]
  Potency: 13.4 µM (active)
